Measurements from PubChem BioAssay (Tox21).
Results filed as inconclusive are left out. Active and inactive are the calls of the source. Unless noted, calls follow the shape of the dose curve; as a rule, active = well fitted curve in the direction sought with a large enough effect in the repeat runs; inconclusive = weak or mixed curves; inactive = no such curve, though single readings can be large; an effect the other way counts as inactive or inconclusive.

Tests used:
[1] = qHTS assay to identify small molecule antagonists of the estrogen related receptor (ERR) signaling pathway from Tox21 library - cell viability counter screen (AID 1224834); settings: ERR reporter cells viability, CellTiter-Fluor, 17.5 h; series mostly up to 92.4 µM; also: nearly all actives have a fitted effect of over 30% in size
Method in brief: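 ERR reporter cells were plated 6 h before compound addition, then exposed to test compounds in DMSO for 17.5 h at 37 C. Viability was read as CellTiter-Fluor fluorescence after a 30-minute incubation at 37 C.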

[2] = target: Luciferin 4-monooxygenase (Photinus pyralis) (UniProt P08659); experiment: qHTS assay to identify small molecule inhibitors of firefly luciferase (AID 1224835); also: nearly all actives have a fitted effect of over 25% in size; settings: purified P. pyralis luciferase, luminescence inhibition; series mostly up to 115 µM
Luciferin 4-monooxygenase (Photinus pyralis), sequence (P08659 whole entry, looked up): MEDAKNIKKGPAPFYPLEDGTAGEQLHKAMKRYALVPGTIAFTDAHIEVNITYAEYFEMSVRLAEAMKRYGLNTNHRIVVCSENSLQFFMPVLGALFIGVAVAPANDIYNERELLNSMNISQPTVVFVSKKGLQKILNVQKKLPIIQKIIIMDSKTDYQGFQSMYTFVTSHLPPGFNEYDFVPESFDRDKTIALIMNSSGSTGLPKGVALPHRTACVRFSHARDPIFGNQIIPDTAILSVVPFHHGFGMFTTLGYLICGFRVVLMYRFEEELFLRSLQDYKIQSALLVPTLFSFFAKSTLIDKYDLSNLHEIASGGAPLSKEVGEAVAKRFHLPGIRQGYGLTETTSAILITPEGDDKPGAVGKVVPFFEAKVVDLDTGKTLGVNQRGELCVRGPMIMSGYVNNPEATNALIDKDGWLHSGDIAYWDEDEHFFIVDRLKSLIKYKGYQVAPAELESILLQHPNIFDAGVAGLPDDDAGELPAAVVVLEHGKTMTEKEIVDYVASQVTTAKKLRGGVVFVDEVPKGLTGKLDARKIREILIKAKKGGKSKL
Method in brief: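 Quantitative HTS format; KM concentrations of both substrates. Purified P. pyralis FLuc activity quantified from luminescence images.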

[3] = qHTS assay to identify small molecule agonists of the constitutive androstane receptor (CAR) signaling pathway - cell viability counter screen (AID 1224836); settings: HepG2-CYP2B6-hCAR viability, CellTiter-Fluor, 23 h, PK11195 added to every well; series mostly up to 92.4 µM; also: nearly all actives have a fitted effect of over 45% in size
Method in brief: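 Multiplexed viability check: HepG2-CYP2B6-hCAR cells, 15-point compound dosing, 0.75 uM PK11195 final, 23 h at 37 C, CellTiter-Fluor fluorescence.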

[4] = qHTS assay to identify small molecule antagonists of the constitutive androstane receptor (CAR) signaling pathway - cell viability counter screen (AID 1224837); settings: HepG2-CYP2B6-hCAR viability, CellTiter-Fluor, 23 h, co-treated with 50 nM CITCO; series mostly up to 92.4 µM; also: nearly all actives have a fitted effect of over 45% in size
Method in brief: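 HepG2 cells stably expressing hCAR and a CYP2B6-2.2kb reporter were plated and pre-incubated 4 hr at 37 C/5% CO2, then given compounds at 15 concentrations plus 50 nM CITCO (final). After 23 hr, viability was read by CellTiter-Fluor fluorescence.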

[5] = target: Nuclear receptor subfamily 1 group I member 3 (Homo sapiens) (UniProt Q14994); experiment: qHTS assay to identify small molecule agonists of the constitutive androstane receptor (CAR) signaling pathway (AID 1224839); settings: HepG2 hCAR CYP2B6-luciferase, agonist mode, 24 h; series mostly up to 92.4 µM;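 also: HepG2 cells stably carrying human CAR and a CYP2B6 luciferase reporter; nearly all actives have a fitted effect of over 15% in size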
Nuclear receptor subfamily 1 group I member 3 (Homo sapiens), sequence (Q14994 whole entry, looked up): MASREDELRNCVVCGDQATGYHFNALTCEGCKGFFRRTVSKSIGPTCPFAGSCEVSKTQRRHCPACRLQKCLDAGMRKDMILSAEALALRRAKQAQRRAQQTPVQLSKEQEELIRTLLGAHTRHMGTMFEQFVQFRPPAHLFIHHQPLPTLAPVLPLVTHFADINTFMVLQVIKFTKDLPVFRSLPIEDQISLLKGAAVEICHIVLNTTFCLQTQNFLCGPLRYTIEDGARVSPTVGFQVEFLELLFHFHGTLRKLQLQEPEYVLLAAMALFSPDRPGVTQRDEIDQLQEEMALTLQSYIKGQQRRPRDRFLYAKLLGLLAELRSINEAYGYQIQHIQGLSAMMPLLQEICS
Method in brief: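 Using human hepatoma HepG2 cells engineered with hCAR and a CYP2B6-2.2kb reporter, 15-concentration compound series were incubated 24 h alongside PK11195 at 0.75 uM final, with luminescence quantified afterwards.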

[6] = qHTS assay to identify small molecule antagonists of the estrogen related receptor signaling pathway with the pleiotropic PPARgamma coactivator (PGC) from Tox21 10K library - cell viability counter screen (AID 1224840; active = well fitted cell-killing curve with a large enough effect in the repeat runs, not every such curve was filed as active; also: nearly all actives have a fitted effect of over 40% in size); settings: PGC/ERR reporter cells viability, CellTiter-Fluor, 17.5 h; series mostly up to 92.4 µM
Method in brief: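 PGC/ERR cells were seeded at 2,000 cells/well and left 6 hours at 37 C/5% CO2 before pin-tool addition of compounds in DMSO. After 17.5 hours at 37 C, CellTiter-Fluor was added and fluorescence read 30 minutes later.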

[7] = qHTS assay to identify small molecule antagonists of the estrogen related receptor signaling pathway with the pleiotropic PPARgamma coactivator (PGC) from Tox21 10K library (AID 1224841; call rule not given here; also: actives are mostly falling curves and most rising ones were filed inactive; nearly all actives have a fitted effect of over 50% in size); settings: PGC/ERR reporter cell line, ONE-Glo luciferase, 18 h; series mostly up to 92.4 µM
Method in brief: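 PGC/ERR reporter cells were seeded at 2,000 cells/well and held 6 hours at 37 C/5% CO2 before pin-tool addition of compounds in DMSO. After 18 hours at 37 C, One-Glo was added and luminescence read after 30 minutes at room temperature.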

[8] = qHTS assay to identify small molecule agonists of the estrogen related receptor signaling pathway with the pleiotropic PPARgamma coactivator (PGC) from Tox21 10K library (AID 1224842); settings: PGC/ERR reporter cell line, luciferase ONE-Glo, 18 h; series mostly up to 92.4 µM; also: nearly all actives have a fitted effect of over 15% in size
Method in brief: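 PGC/ERR reporter cells (NTP line) were seeded 2,000 per well, rested 6 h at 37 C/5% CO2, then pin-dosed with compounds in DMSO for 18 h at 37 C; luciferase read by One-Glo luminescence after 30 min at room temperature.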

[9] = target: Nuclear receptor subfamily 1 group I member 3 (Homo sapiens) (UniProt Q14994); experiment: qHTS assay to identify small molecule antagonists of the constitutive androstane receptor (CAR) signaling pathway (AID 1224838); settings: HepG2-CYP2B6-hCAR luciferase, CITCO-stimulated, 24 h; series mostly up to 92.4 µM; also: nearly all actives have a fitted effect of over 40% in size
Method in brief: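 HepG2 cells stably co-transfected with hCAR and a CYP2B6-2.2kb luciferase reporter were seeded 4 h before compound addition at 15 concentrations. Cells were stimulated with 50 nM CITCO (final) for 24 h at 37 C; luciferase luminescence was then read.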

Measured: Potency

C[C@@H]1CCN(C(=O)[C@H](CCCN=C(N)N)NS(=O)(=O)c2cccc3c2NC[C@H](C)C3)[C@@H](C(=O)O)C1
not listed: [9]
inactive: all other assays above

O=C(c1ccccc1)C1CCCCC1
not listed: [9]
inactive: all other assays above

COc1ccccc1OCC(O)CN1CCN(CC(=O)Nc2c(C)cccc2C)CC1 (stereo not drawn)
inactive: [1] | [2] | [4] | [9] | [5]

CC(C)(C)c1nnc(NS(=O)(=O)c2ccccc2)s1
not listed: [7] | [9]
inactive: all other assays above

CC(NC(CCc1ccccc1)C(=O)O)C(=O)N1C(=O)N(C)CC1C(=O)O (stereo not drawn)
not listed: [9]
inactive: all other assays above

FC1(F)C(F)(F)C(F)(F)C2(F)C(F)(F)C(F)(F)C(F)(F)C(F)(F)C2(F)C1(F)F (stereo not drawn)
not listed: [9]
inactive: all other assays above

NS(=O)(=O)c1ccc(C(=O)O)cc1
not listed: [9]
inactive: all other assays above

Cc1ccc(C#N)cc1
not listed: [9]
inactive: all other assays above

NS(=O)(=O)c1cc(C(=O)NN2C[C@H]3[C@H]4CCC(C4)[C@H]3C2)ccc1Cl
not listed: [9]
inactive: all other assays above

CCCc1cc(C(N)=S)ccn1
not listed: [9]
inactive: all other assays above

CCN(CC)CCOCCOC(=O)C1(c2ccccc2)CCCC1
not listed: [4] | [7] | [8]
inactive: all other assays above

NC(=O)c1cn(Cc2c(F)cccc2F)nn1
not listed: [3] | [7] | [8]
inactive: all other assays above
